Jurkat NFkB inh = inhibitors of induced NF-kB luciferase reporter, primary screen, TCR NF-kB activation inhibitor project, cell-based, luminescence, uHTS. Jurkat, PMA/ionomycin-induced NF-kB luciferase reporter. inhibition, % at 4 µM. hit rate 0.53% among 330,000; in the data active = inhibition above about 50%
SMARCA2 activ = SMARCA2 (BRM) function activators, primary screen, cell-based, luminescence, high throughput; hit rate 1% among 370,000; AID 652017, 2013; activation, % at 9.1 µM; MG213 cells, MMTV-luciferase reporter, dexamethasone, overnight; in the data active = activation above about 7.8%;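 note: 0% = vehicle wells and 100% = reference activator wells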
esBAF inh = Bmi1 luciferase reporter increase in mESCs, primary screen, esBAF inhibitor project, mouse ES cells, Bmi1 luciferase knock-in, single point | reporter increase, % at 12.5 µM | AID 602393, 2012 | hit rate 2% among 350,000 | 24 h; 100% = twice the neutral-well signal; in the data active = activation above about 40%;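 note: 0% = median of the plate's neutral control wells and 100% = double that signal; a rise in the Bmi1 reporter signal indicates esBAF inhibition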
697 NFkB inh = inhibitors of PMA/ionomycin-induced NF-kB reporter, 697 cells, primary screen, B-cell NF-kB inhibitor project, cell-based, luminescence, uHTS; inhibition, % at 4 µM; AID 435022, 2010; 697 B-cell NF-kB luciferase reporter, 16 h; hit rate 0.33% among 330,000; in the data active = inhibition above about 35%
Gli-Sufu block = Gli-Sufu pathway antagonists, primary screen, luciferase luminescence, Sufu-KO-LIGHT cells, uHTS; Sufu-KO-LIGHT fibroblasts, Gli luciferase reporter luminescence; inhibition, % at 5 µM; hit rate 0.74% among 340,000;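 active = inhibition above about 55%, limit read from the data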;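 note: 0% = DMSO-treated cells and 100% = wells with medium but no cells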
Gli antag conf = Gli-SUFU pathway antagonists, confirmation, single concentration, luciferase luminescence, Sufu-KO-LIGHT cells; Gli luciferase reporter; shares compounds with Gli-Sufu block; hit rate 40% among 2,500; AID 602428, 2012; inhibition, % at 5 µM;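 active = mean inhibition at 5 µM reaching about 45%, limit read from the data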;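 note: plate controls were DMSO-treated cells for no effect and wells lacking cells for full effect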
SufuKO cytotox = cytotoxicity in Sufu-KO-LIGHT cells, confirmation, cytotoxicity control for Gli-SUFU antagonist project, cell-based, ATP luminescence, single concentration; shares compounds with Gli-Sufu block; cytotoxicity, % at 5 µM; hit rate 32% among 2,500;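 active = mean cytotoxicity at 5 µM above about 25%, limit read from the data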;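 note: cells exposed to compound overnight for roughly 16 to 18 hours; plate controls were DMSO wells with cells for no effect and medium without cells for full effect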
Wnt3a counter = Wnt3a reporter signal inhibition, confirmation, counter-screen for Gli-SUFU antagonist project, Wnt-LIGHT cells, luminescence, single concentration; shares compounds with Gli-Sufu block; Wnt3a-driven luciferase reporter; inhibition, % at 6.25 µM; hit rate 20% among 2,500;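 active = mean inhibition above about 25%, limit read from the data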
The depositor's hits bear a star. Rows were chosen to be rich in hits. Some 3.3% of all compounds tested hit in one or more screens of this group.

How did O=[N+]([O-])c1ccc(N/N=C/c2sc(N3CCOCC3)nc2-c2ccccc2)c(S(=O)(=O)Nc2ccccc2Cl)c1 do in these assays?
SMARCA2 activ: -1; Gli-Sufu block: 69*; Gli antag conf: 81*; SufuKO cytotox: 12; Wnt3a counter: 60*

What do the screens show for `COc1ccc(Nc2cc(C(=O)NCCCN3CCN(C)CC3)c3ccccc3n2)cc1OC`?
Jurkat NFkB inh: -27; SMARCA2 activ: 1; 697 NFkB inh: 3; Gli-Sufu block: -6

Results for CC(C)C(=O)NC(=S)/C=C1/N(C)c2ccccc2C1(C)C ?
Jurkat NFkB inh: 32; SMARCA2 activ: -2; 697 NFkB inh: -13; Gli-Sufu block: 56*; Gli antag conf: 57*; SufuKO cytotox: 17; Wnt3a counter: 12

How did CC(C)(C)c1ccc(S(=O)(=O)NCC2CCCO2)cc1 (configuration not stated) do in these assays?
Jurkat NFkB inh: -1; SMARCA2 activ: -4; esBAF inh: 3; 697 NFkB inh: 5; Gli-Sufu block: 62*; Gli antag conf: 23; SufuKO cytotox: 3; Wnt3a counter: -38

How did Cc1noc(C)c1S(=O)(=O)N(C)C[C@H]1OCCCC[C@H](C)Oc2ccc(NC(=O)Nc3ccc(F)cc3)cc2C(=O)N([C@H](C)CO)C[C@@H]1C do in these assays?
esBAF inh: 6

How did Cc1c(C(=O)O)sc2nc(C)n(C)c(=O)c12 do in these assays?
Jurkat NFkB inh: -12; SMARCA2 activ: 0; esBAF inh: -8; 697 NFkB inh: -5; Gli-Sufu block: 96*; Gli antag conf: 27; SufuKO cytotox: 21; Wnt3a counter: 17

What do the screens show for `O=C(C[C@@H]1CC[C@H]2[C@@H](COC[C@H](O)CN2CCC(F)(F)F)O1)N1CCC(Cc2ccccc2)CC1`?
esBAF inh: -5

How did O=C(NNc1nc2ccccc2s1)C1CC1 do in these assays?
Jurkat NFkB inh: 2; SMARCA2 activ: 0; esBAF inh: -2; 697 NFkB inh: -7; Gli-Sufu block: -3

Results for CC(C)c1ccc(-c2nc3ccccc3s2)cc1 ?
Jurkat NFkB inh: 45; SMARCA2 activ: -11; 697 NFkB inh: -31; Gli-Sufu block: 64*; Gli antag conf: 82*; SufuKO cytotox: 73*; Wnt3a counter: 106*

What do the screens show for `CC(=O)c1ccc(OC(=O)Oc2ccc(C(C)=O)cc2)cc1`?
SMARCA2 activ: -3; Gli-Sufu block: -3

How did Cc1ccc2c(c1)COc1c3ccc(C(=O)N4CCCCC4)cc3nn1-2 do in these assays?
Jurkat NFkB inh: -58; SMARCA2 activ: 5; esBAF inh: 26; 697 NFkB inh: -82; Gli-Sufu block: -43

How did COc1ccc(-c2cc(C(F)(F)F)n3ncc(C(=O)N4CCCCC4c4cccnc4)c3n2)cc1 (configuration not stated) do in these assays?
Jurkat NFkB inh: -5; SMARCA2 activ: -2; esBAF inh: 4; 697 NFkB inh: 1; Gli-Sufu block: 52; Gli antag conf: 30; SufuKO cytotox: 11; Wnt3a counter: 9

What do the screens show for `O=C(Cc1ccncc1)Nc1ccc2c(c1)[C@@H]1C[C@@H](CC(=O)N3CCCCC3)O[C@H](CO)[C@@H]1O2`?
esBAF inh: -1

How did O=C(c1cc(COc2cccc(C(F)(F)F)c2)on1)N1CCc2ccccc2C1 do in these assays?
Jurkat NFkB inh: 15; SMARCA2 activ: -2; esBAF inh: -12; 697 NFkB inh: 2; Gli-Sufu block: 0

How did C[C@H]1CCCCO[C@H](CN(C)CC2CC2)[C@@H](C)CN([C@@H](C)CO)C(=O)c2cc(NC(=O)Nc3ccccc3)ccc2O1 do in these assays?
esBAF inh: -1

What do the screens show for `CO[C@@H]1CN(C)C(=O)c2ccc(NC(C)=O)cc2OC[C@@H](C)N(Cc2ccncc2)C[C@H]1C`?
esBAF inh: 4

How did CO[C@@H]1CN(C)C(=O)c2ccc(NC(C)=O)cc2OC[C@H](C)N(Cc2nccs2)C[C@@H]1C do in these assays?
esBAF inh: 5

What do the screens show for `Cc1nc(-c2ccc(Cl)cc2)sc1C(=O)O`?
Jurkat NFkB inh: -34; SMARCA2 activ: 6; 697 NFkB inh: -34; Gli-Sufu block: -42

What do the screens show for `Cc1ccc2nc(NC(=O)c3cc(-c4ccco4)nc4ccccc34)sc2c1`?
Jurkat NFkB inh: -7; SMARCA2 activ: -2; 697 NFkB inh: -18; Gli-Sufu block: -7

How did CC(=O)/C(N=Nc1ccc(C(=O)O)cc1[N+](=O)[O-])=C(\C)O do in these assays?
Jurkat NFkB inh: 6; SMARCA2 activ: -2; 697 NFkB inh: 5; Gli-Sufu block: 80*; Gli antag conf: 8; SufuKO cytotox: 5; Wnt3a counter: -14

What do the screens show for `CCC(=O)N1[C@@H](CO)[C@@H](c2ccc(-c3ccccc3)cc2)[C@@H]1CN(C)C(C)=O`?
esBAF inh: 7

What do the screens show for `Cc1ccc(S(=O)(=O)NCC[C@@H]2CC[C@H](NC(=O)CC3CC3)[C@@H](CO)O2)cc1`?
esBAF inh: 0

Results for Cc1ccnc(NC(=O)Nc2cccc(F)c2)n1 ?
Jurkat NFkB inh: -71; SMARCA2 activ: 5; esBAF inh: 13; 697 NFkB inh: -96; Gli-Sufu block: -93

Results for COc1ccc(C(=O)C[n+]2cc(-c3ccc(OC)cc3)n3c2CCCC3)cc1 ?
Jurkat NFkB inh: 37; SMARCA2 activ: -3; esBAF inh: -38; 697 NFkB inh: -19; Gli-Sufu block: 73*; Gli antag conf: 68*; SufuKO cytotox: 26*; Wnt3a counter: -4

Source: PubChem
